# From PubChem BioAssay AID588579 (National Center for Advancing Translational Sciences (NCATS), 2011)
# Values joined by “and” are separate entries in the source; they are usually repeats but may differ in a detail not shown here. Identical values can stand only once. About 2,200 (0.55%) of roughly 400,000 compounds were called active. Inconclusive results (about 1%) are left out. The call rests on the fitted dose curve; in most records, active means well fitted inhibition curve with a large enough effect; inconclusive means small, poorly fitted or top-dose-only effect, or another doubt; inactive means no such curve, though single readings can be large or run the other way. Many of the other results were omitted from the sample, so actives are more common in it than they were.
# Biological target: DNA polymerase kappa (Homo sapiens) (UniProt Q9UBT6)
# Sequence (Q9UBT6 whole entry, looked up): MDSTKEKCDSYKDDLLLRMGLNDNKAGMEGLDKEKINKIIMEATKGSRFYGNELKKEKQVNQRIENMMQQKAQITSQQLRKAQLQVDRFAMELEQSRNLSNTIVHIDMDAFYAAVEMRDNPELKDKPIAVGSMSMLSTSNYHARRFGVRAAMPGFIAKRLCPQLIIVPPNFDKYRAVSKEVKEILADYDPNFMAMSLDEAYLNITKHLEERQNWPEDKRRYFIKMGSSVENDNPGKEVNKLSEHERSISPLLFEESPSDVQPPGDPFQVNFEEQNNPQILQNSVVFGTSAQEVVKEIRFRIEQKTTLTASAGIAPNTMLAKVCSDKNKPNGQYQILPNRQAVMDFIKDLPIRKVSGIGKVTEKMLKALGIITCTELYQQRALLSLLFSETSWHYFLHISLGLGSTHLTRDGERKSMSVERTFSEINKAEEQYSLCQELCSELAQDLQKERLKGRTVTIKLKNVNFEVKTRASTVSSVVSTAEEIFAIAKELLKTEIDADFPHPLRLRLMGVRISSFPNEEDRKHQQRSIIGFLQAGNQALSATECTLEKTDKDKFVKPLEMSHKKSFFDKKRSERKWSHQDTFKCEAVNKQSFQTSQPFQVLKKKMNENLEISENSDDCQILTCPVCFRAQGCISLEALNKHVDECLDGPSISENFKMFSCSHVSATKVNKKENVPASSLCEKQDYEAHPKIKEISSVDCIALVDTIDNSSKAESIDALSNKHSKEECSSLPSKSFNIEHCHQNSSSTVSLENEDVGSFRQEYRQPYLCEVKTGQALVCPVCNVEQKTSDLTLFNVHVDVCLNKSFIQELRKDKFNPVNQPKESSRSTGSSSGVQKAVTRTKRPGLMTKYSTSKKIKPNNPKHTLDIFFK
# Assay: qHTS for Inhibitors of Polymerase Kappa
# Settings: purified Pol kappa, fluorescent DNA synthesis assay, 10 min; series mostly up to 107 µM; activity, negative = inhibition: at the top concentration
# Outline: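 10 nM Pol kappa was preincubated with compounds for 15 min at room temperature. Reaction started with 50 nM (final) substrate. Fluorescence read kinetically at 0 and 10 min.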
# On the % scale 0 is the no-effect control and ±100 the full control effect; potency means the concentration at half of the fitted maximal effect.
Structure (SMILES),"activity, negative = inhibition",Potency
O=C(CN1CCN(S(=O)(=O)c2cc(Cl)ccc2Cl)CC1)c1ccc(O)c(O)c1,–,28.2 µM (active)
CCOC(=O)c1cc2cc(-c3c(C(=O)OCC)oc4cc(O)cc(O)c4c3=O)ccc2o1,-9.29% (inactive),–
O=C(Nc1ccccc1)c1ccccc1OCc1ccccc1,-8.48% (inactive),–
COCCn1c(=O)c(-c2cc(F)cc(F)c2)nc2cnc(N3CCNCC3)nc21,1.68% [at 60.1 µM] (inactive),–
O=C(O)c1ccc(NN=CC2=C(N3CCOCC3)/C(=C/c3ccccc3)CC2)cc1,–,28.2 µM (active)
CC(C)(O)c1ccccc1CC[C@H](SCC1(CC(=O)O)CC1)c1cccc(/C=C/c2ccc3ccc(Cl)cc3n2)c1,-3.16% [at 19.4 µM] (inactive),–
COc1ccc(Cl)cc1NC(=O)CCS(=O)(=O)c1ccc(Br)cc1,–,79.4 µM (active)
C[C@@H]1O[C@@H](OC[C@H]2O[C@@H](Oc3cc(O)c4c(c3)O[C@H](c3ccc(O)c(O)c3)CC4=O)[C@H](O)[C@@H](O)[C@@H]2O)[C@H](O)[C@H](O)[C@H]1O,-8.33% [at 60.1 µM] (inactive),–
Cc1ccc(Nc2nnc(-c3ccc(C)c(S(=O)(=O)N4CCCCC4)c3)c3ccccc23)cc1,2.95% (inactive),–
O=C(Nc1cccc(F)c1)N1CCC2(CC1)CCN(S(=O)(=O)c1ccccc1)CC2,-9.65% [at 60.1 µM] (inactive),–
CCCC[C@H]1C(=O)N(c2ccccc2)N(c2ccc(O)cc2)C1=O,-4.08% [at 19.4 µM] (inactive),–
O=C1COc2c1ccc(O)c2O,–,25.1 µM (active)
CCN(C(=O)COC(=O)CCC(=O)c1cccs1)C1CCCCC1,-3.1% (inactive),–
O=C(c1cnccn1)N1CCC2(CCN(Cc3cc(C(F)(F)F)cc(C(F)(F)F)c3)CC2)CC1,-13.8% [at 60.1 µM] (inactive),–
COc1ccc(CC(=O)Nc2sc(Cc3ccccc3)c(C)c2C(N)=O)cc1,-3.59% (inactive),–
CN(Cc1ccccc1)c1ccc(/C=C/c2ccnc3ccccc23)cc1,–,inactive
CC(=O)c1ccc(S(=O)(=O)N2CCN(C(=O)/C=C/c3ccc4ccccc4n3)CC2)cc1,–,79.4 µM (active)
CC1=C(/C=C/C(C)=C/C=C/C(C)=C/C=C/C=C(C)/C=C/C=C(C)/C=C/C(=O)[C@]2(C)C[C@@H](O)CC2(C)C)C(C)(C)C[C@H](O)C1,-16.6% [at 60.1 µM] (inactive),–
COc1cc(NS(=O)(=O)c2ccc3c(c2)OCC(C(=O)N2CCCC2)O3)cc(OC)c1 (stereo not given),-3.15% (inactive),–
CC(=O)NC(=O)c1ccccc1O,-8.55% [at 19.4 µM] (inactive),–
COc1ccc(-c2c(C)c3ccc(O)c(CN4CCN(C)CC4)c3oc2=O)cc1OC,-6.99% [at 60.1 µM] (inactive),–
CCC(CCC(C)C1CCC2C3CC=C4CC(O)CC[C@@]4(C)C3CC[C@@]12C)C(C)C (stereo not given in full),8.1% [at 19.4 µM] (inactive),–
Brc1cccc[n+]1Cc1cccc(C[n+]2ccccc2Br)c1,-18.2% (inactive),–
Clc1cccc[n+]1CCCC[n+]1ccccc1Cl,-19.6% (inactive),–
CCN(CC)CCOc1ccc2c(c1)C(=NNC(=O)c1ccccn1)c1cc(OCCN(CC)CC)ccc1-2,–,10 µM (active)

Structure (SMILES),"activity, negative = inhibition",Potency
CN(C)[C@@H]1C(=O)C(C(N)=O)=C(O)[C@@]2(O)C(=O)C3=C(O)c4c(O)ccc(Cl)c4[C@@H](O)[C@H]3C[C@@H]12,–,89.1 µM (active)
Clc1ccccc1CSc1nncn2c1cc1occc12,-18.1% (inactive),–
NC(=O)c1sc(-c2ccsc2)cc1N,7.11% [at 19.4 µM] (inactive),–
NC(=O)C(=O)N/N=C/c1ccc([N+](=O)[O-])o1,1.45% [at 60.1 µM] (inactive),–
COC(=O)c1ccccc1NS(=O)(=O)c1ccc2c(c1)CCCN2C(C)=O,3.72% (inactive),–
CC1(C)OC2CC(=O)OC[C@@]23C1CC(=O)[C@]1(C)C3CC[C@@]2(C)C(c3ccoc3)OC(=O)C3O[C@@]321 (stereo not given in full),-9.63% [at 60.1 µM] (inactive),–
CCOc1ccccc1/C=c1\sc2nc(-c3ccco3)nn2c1=O,–,89.1 µM (active)
COc1cc2c(cc1OC)CC(=O)N(CCCN(C)C[C@H]1Cc3cc(OC)c(OC)cc31)CC2,3.96% [at 19.4 µM] (inactive),–
COC(=O)c1ccc2c(c1)N(CC(=O)Nc1ccc(C)c(C)c1)C(=O)c1ccccc1S2,-9.25% [at 60.1 µM] (inactive),–
OC(CBr)C[n+]1cccc2cc(Br)ccc21 (stereo not given),-4.74% (inactive),–
CCOc1n[nH]c(-c2ccccc2)n1,7.58% (inactive),–
COc1ccccc1-n1c(-c2cc(-c3ccco3)[nH]n2)n[nH]c1=S,–,17.8 µM (active)
O=c1c(-c2ccc(F)c(F)c2)nc2cncnc2n1-c1ccccc1,6.33% [at 60.1 µM] (inactive),–
CCOc1ccc(NC(=O)Cn2c(C)ccc(C#N)c2=O)cc1,-25.3% (inactive),–
CN(C(=O)CSc1nnc(NC(=O)Nc2ccccc2)s1)c1ccccc1,-11.2% [at 60.1 µM] (inactive),–
CCOC(=O)C1CCN(C(c2ccc(F)cc2)c2sc3nc(-c4ccco4)nn3c2O)CC1 (stereo not given),-1.88% [at 60.1 µM] (inactive),–
CC(C)[C@H]1CC[C@@H](C)C[C@H]1O,-5.92% [at 19.4 µM] (inactive),–
O=C1COc2ccc(-c3csc(-c4ccc(Cl)cc4)n3)cc2N1,-13.5% (inactive),–
CCCCCCCNc1ccc(/C=C/c2ccnc3ccccc23)cc1,-22.4% (inactive),–
CN(C)c1ccc(/C=C2\C=Cc3ccccc32)cc1Br,-15.2% (inactive),–
COc1ccc2c(=O)cc(-c3ccccc3)oc2c1O,-8.18% [at 19.4 µM] (inactive),–
CC1OC(OCC2OC(Oc3c(-c4ccc(O)c(O)c4)oc4cc(O)cc(O)c4c3=O)C(O)C(O)C2O)[C@@H](O)C(O)C1O (stereo not given in full),–,10 µM (active)
COc1c2c(cc3occ(-c4ccc5c(c4)OCO5)c(=O)c13)OC(C)(C)C=C2,-13.4% [at 60.1 µM] (inactive),–
CC(=O)c1sc2nc(SCC(=O)N3CCCCC3)[nH]c(=O)c2c1C,–,79.4 µM (active)
Oc1c(C(c2ccccc2Cl)N2CCOCC2)sc2nc(-c3ccco3)nn12 (stereo not given),-5.77% [at 60.1 µM] (inactive),–

Structure (SMILES),"activity, negative = inhibition",Potency
O=C(/C=C/c1ccco1)NC(=S)Nc1ccccc1Br,–,50.1 µM (active)
CCOc1ccc(C(=O)N2CCN(CCc3ccccn3)CC2)cc1,-3.45% (inactive),–
CS(=O)c1ccc(/C=C2\C=Cc3ccccc32)cc1 (stereo not given),-44.2% (inactive),–
CN1[C@H]2CC(OC(=O)[C@@H](CO)c3ccccc3)C[C@H]1[C@H]1O[C@H]12 (stereo not given in full),-3.18% [at 12 µM] (inactive),–
FC(F)(F)c1ccccc1-c1cc(NCc2ccccc2)ncn1,-1.26% [at 60.1 µM] (inactive),–
O=C(O)C(O)[C@@](O)(Cc1ccc(O)cc1)C(=O)O (stereo not given in full),-7.48% [at 60.1 µM] (inactive),–
NC[C@@H]1O[C@H](O[C@@H]2[C@H](O[C@@H]3O[C@H](CO)[C@@H](COC[C@H]4O[C@@H](CN)[C@@H](O)[C@@H](O)[C@@H]4N)[C@@H]3O)[C@@H](O)[C@@H](N)C[C@H]2N)[C@@H](N)[C@H](O)[C@@H]1O,-0.462% [at 12 µM] (inactive),–
NNc1nnc(NN)c2ccccc12,2.28% [at 19.4 µM] (inactive),–
c1ccc(CSc2nnc(-c3ccco3)c(-c3ccco3)n2)cc1,–,20 µM (active)
Cc1c(S(=O)(=O)O)oc2c1C(=O)C(=O)c1c-2ccc2c1CCCC2(C)C,–,35.5 µM (active)
O=C(c1cc2cc(Br)cc(Br)c2oc1=O)N1CCOCC1,-6.06% (inactive),–
COc1ccc(-n2c(SCC(=O)NCc3ccco3)nnc2-c2c[nH]c3ccccc23)cc1,-8.14% (inactive),–
CCNc1ncc2ncc(=O)n(Cc3cccc(OC)c3)c2n1,2.21% [at 60.1 µM] (inactive),–
Cc1cccc(C)c1NC(=O)NC1=CCCN1C,0.19% [at 19.4 µM] (inactive),–
CC(C)c1ccc(Cn2c(COc3ccccc3)nc3ccccc32)cc1,-6.64% (inactive),–
CCOc1ccc(CNC(=O)c2cc(-c3ccc(Cl)s3)nc3ccccc23)cc1,1.73% (inactive),–
COc1ccc(/C=C/c2ccnc3ccccc23)cc1OC,-24% (inactive),–
O=C(CSC(=S)N1CCOCC1)c1cc(Br)cc(Br)c1O,–,79.4 µM (active)
CC[C@H](C)[C@H](NC(=O)[C@H](CCCNC(=N)N)NC(=O)[C@H](CCCNC(=N)N)NC(=O)[C@H](CC(C)C)NC(=O)[C@H](Cc1ccccc1)NC(=O)CNC(=O)CNC(=O)[C@@H](N)Cc1ccc(O)cc1)C(=O)N[C@@H](CCCNC(=N)N)C(=O)N1CCC[C@H]1C(=O)N[C@@H](CCCCN)C(=O)N[C@@H](CC(C)C)C(=O)N[C@@H](CCCCN)C(=O)N[C@@H](Cc1c[nH]c2ccccc12)C(=O)N[C@@H](CC(=O)O)C(=O)N[C@@H](CC(N)=O)C(=O)N[C@@H](CCC(N)=O)C(=O)O,12.6% [at 60.1 µM] (inactive),–
CC(=O)Nc1ccc(S(=O)(=O)NC2(C(F)(F)F)C(=O)Nc3c2c(=O)[nH]c(=O)n3Cc2ccccc2)cc1 (stereo not given),-24.4% (inactive),–
O=C(c1cc(C(F)(F)F)cc(C(F)(F)F)c1)N1CCC2(CCCN(Cc3ccncc3)C2)CC1,-8.33% [at 60.1 µM] (inactive),–
COc1ccc(/C=C/c2ccccn2)cc1OC,-24.3% (inactive),–
CCCCCCCC/C=C\CCCCCCCC(=O)OC[C@H](CO)OC(C)=O,0.528% [at 19.4 µM] (inactive),–
COc1cccc(N2CC(NC(=O)/C=C\c3ccccc3)CC2=O)c1 (stereo not given),-8.26% [at 60.1 µM] (inactive),–
CN1CCOC1c1ccc(C2OCCN2C)cc1 (stereo not given),–,39.8 µM (active)

Structure (SMILES),"activity, negative = inhibition",Potency
O=C(O)c1cccc(N=NN2CCCCCC2)c1,-8.29% (inactive),–
CN(C(=N)N)c1ccc(/C=C2\C=Cc3ccccc32)cc1,0.144% (inactive),–
COc1ccc2c3c1OC1CC(O)C=C[C@@]31CCN(C)C2 (stereo not given in full),-10.1% [at 60.1 µM] (inactive),–
O=C(CSc1nc(O)c(Cc2ccccc2)c(=O)[nH]1)Nc1nc2c(s1)CCCC2,-23.8% (inactive),–
O=C(Nc1ccccc1C(F)(F)F)c1nc(S(=O)(=O)Cc2ccccc2F)ncc1Cl,0.105% (inactive),–
O=C(COC(=O)CCC(=O)c1cccs1)NCc1ccco1,–,31.6 µM (active)
COCCNC(=O)Nc1ccc2nc(-c3ccco3)c(-c3ccco3)nc2c1,–,3.16 µM (active)
O=c1c(-c2ccc3c(c2)OCCO3)c(C(F)(F)F)oc2cc(O)cc(O)c12,-13.6% (inactive),–
C[N+]1(CC(=O)c2cccs2)CCOCC1,-7.83% (inactive),–
COc1c(O)c2c(=O)cc(OC)c3c4c(OC)cc(=O)c5c(O)c(OC)c6c(c(c1C[C@@](C)(O)[C@H]6C(C)=O)c23)c54,-7.61% [at 60.1 µM] (inactive),–
S=c1[nH]c(=S)c2n[nH]nc2[nH]1,-1.5% (inactive),–
CC(C)c1ccc(Nc2nnc(SCC(=O)c3nnc(-c4ccccc4)o3)s2)cc1,–,79.4 µM (active)
CN(C)c1cccc2ccccc12,5.24% (inactive),–
O=C(c1csnn1)N1CCC[C@@]2(CCN(c3cccc(-c4ccccc4)c3)C2)C1,0.0963% [at 60.1 µM] (inactive),–
Brc1ccc(C2=NCCC(c3ccccc3)O2)cc1 (stereo not given),-13.9% (inactive),–
Cc1cccc(CNc2ccnc(-c3cccnc3)n2)c1,-9.88% [at 60.1 µM] (inactive),–
COc1cccc(NC(=O)COC(=O)/C=C/c2ccco2)c1,–,79.4 µM (active)
COc1ccc(OC)c(NC(=O)/C=C/c2ccc(C)o2)c1,-20.5% (inactive),–
CCc1ccccc1NS(=O)(=O)c1ccc2nc(-c3ccccc3)[nH]c2c1,-4.51% (inactive),–
COc1cccc(Nc2ncc3ncc(=O)n(C4CC4)c3n2)c1,-2.43% [at 60.1 µM] (inactive),–
O=c1ccn([C@@H]2O[C@H](COP(=O)(O)OP(=O)(O)OP(=O)(O)O)[C@@H](O)[C@H]2O)c(=O)[nH]1,4.9% [at 19.4 µM] (inactive),–
Oc1cc(O)c2c(c1)OC(c1ccc(O)c(O)c1)C(O)C2 (stereo not given),–,3.16 µM (active)
Cc1cc(C)c2nc(SCC(=O)N(C)C3CCS(=O)(=O)C3)cc(C)c2c1 (stereo not given),1.73% [at 60.1 µM] (inactive),–
COc1ccc2[nH]c3c(C)c4cc[n+](C)cc4c(C)c3c2c1,–,2.38 µM (active) and 11.2 µM (active)
CCc1nnc(NC(=O)CCC(=O)NCc2ccccc2OC)s1,-16.7% (inactive),–
